Data on 8 molecules can be found in PubChem BioAssay (NCI).

The panel holds about 83,000 compounds, 20% with a hit somewhere; the sample as a whole holds those more often.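 Assay: single dose, 48 h. Readout: percent growth (0 = no net growth; negative = cell death). Active: <10.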 Unmarked numbers belong to inactive results. Activity calls are given as the source filed them.

Some test systems named below: HCT-15 colon; HT29 colon; SNB-75 CNS; SNB-19 CNS; U251 CNS; PC-3 prostate; SK-MEL-5 melanoma; UACC-62 melanoma; LOX IMVI melanoma; SK-MEL-28 melanoma; SK-MEL-2 melanoma; EKVX NSCLC; SN12C renal; UO-31 renal; TK-10 renal; ACHN renal; CAKI-1 renal; A498 renal; CCRF-CEM leukemia; MOLT-4 leukemia.
Holding throughout (assay): NCI-60 one-dose screen, 48 h (100 = growth as untreated, 0 = no growth, -100 = all killed)
Details in all cases: 10 µM unless noted

For the molecule `Nc1nc(=S)c2ncn(C3OC(COP(=O)(O)O)C(O)C3O)c2[nH]1` (stereo not given), the growth in the experiment on HCT-15 colon is 9.49% (active); with HT29 colon, 7.19% (active); in the experiment on SNB-75 CNS it was 47.8%; with SNB-19 CNS, 96.1%; in the experiment on U251 CNS, 47.3%; in the experiment on PC-3 prostate, 29.1%. Further, the growth in the experiment on SK-MEL-5 melanoma was 69.5%; in the experiment on UACC-62 melanoma it was 14%; with LOX IMVI melanoma it was 3.07% (active); in the experiment with SK-MEL-28 melanoma it was 73.5%; in the experiment on SK-MEL-2 melanoma it was 14.9%; in the experiment on EKVX NSCLC it was 31.8%. Also, the growth is 29.8% with SN12C renal; 25.1% with UO-31 renal; 8.92% (active) in the experiment with TK-10 renal; 20% in the experiment with ACHN renal; 16.8% in the experiment with CAKI-1 renal; 37.8% in the experiment with A498 renal. The growth is 15.5% in the experiment on CCRF-CEM leukemia and 12.7% in the experiment with MOLT-4 leukemia.
As for `COc1cc2c(c(OC)c1OC)C(=O)CC(c1cccc(NC(=O)c3ccc(Br)cc3)c1)O2` (stereo not given), the growth in the experiment on HCT-15 colon is 29.8%; in the experiment with HT29 colon, 46%; with SNB-75 CNS it was 47.7%; in the experiment with SNB-19 CNS, 64.6%; with U251 CNS, 42.2%; in the experiment on PC-3 prostate, 20.9%. Further, the growth was 4.06% (active) in the experiment on SK-MEL-5 melanoma; 18.8% in the experiment on UACC-62 melanoma; 43.3% in the experiment on LOX IMVI melanoma; 57% in the experiment on SK-MEL-28 melanoma; 8.79% (active) with SK-MEL-2 melanoma; 74.3% with EKVX NSCLC. Further, the growth with SN12C renal was 61.5%; in the experiment with UO-31 renal, 34.9%; in the experiment on TK-10 renal, 61.7%; in the experiment on ACHN renal it was 52.4%; in the experiment with CAKI-1 renal, 46.2%; in the experiment with A498 renal, 36.2%. The growth in the experiment on CCRF-CEM leukemia is 2.95% (active); with MOLT-4 leukemia, -11.5% (active).
For the molecule `C#Cc1cccc(Nc2ncnc3ccc(-c4cncc(NS(C)(=O)=O)c4)cc23)c1`, the growth is 55.9% with HCT-15 colon; 20.7% in the experiment with HT29 colon; 30.6% with SNB-75 CNS; 35.2% with SNB-19 CNS; 4.32% (active) in the experiment on U251 CNS; 26.8% with PC-3 prostate. Moreover, the growth was -75.7% (active) in the experiment with SK-MEL-5 melanoma; 33.4% in the experiment on UACC-62 melanoma; 7.21% (active) with LOX IMVI melanoma; 41.4% with SK-MEL-28 melanoma; -39.7% (active) in the experiment with SK-MEL-2 melanoma; 4.65% (active) in the experiment with EKVX NSCLC. Besides, the growth in the experiment on SN12C renal is 24.2%; with UO-31 renal, 38.4%; in the experiment with TK-10 renal it was -3.64% (active); in the experiment on ACHN renal it was 33.2%; with CAKI-1 renal, 54.9%; in the experiment with A498 renal, -10.7% (active). Besides, the growth in the experiment with CCRF-CEM leukemia was 14%; with MOLT-4 leukemia, -28.3% (active).
On to `CC(=O)N1N=C(c2ccc(Nc3nc(Nc4ccc(Cl)cc4)nc(Nc4ccc(Cl)cc4)n3)cc2)CC1c1ccco1` (stereo not given), for which the growth in the experiment on HCT-15 colon was 85.7%; with HT29 colon, 97.8%; in the experiment with SNB-75 CNS, 112%; in the experiment on SNB-19 CNS it was 101%; with U251 CNS it was 81.7%; in the experiment on PC-3 prostate it was 87.6%. In addition, the growth in the experiment on SK-MEL-5 melanoma is 75.9%; in the experiment on UACC-62 melanoma, 89.9%; with LOX IMVI melanoma it was 95.7%; in the experiment on SK-MEL-28 melanoma it was 111%; with SK-MEL-2 melanoma it was 77.7%; in the experiment on EKVX NSCLC, 97%. The growth in the experiment on SN12C renal is 90.3%; with UO-31 renal, 85.6%; in the experiment with TK-10 renal it was 110%; with ACHN renal, 98.8%; in the experiment on CAKI-1 renal it was 86.8%; with A498 renal it was 107%. Also, the growth in the experiment on CCRF-CEM leukemia is 92.4%; in the experiment on MOLT-4 leukemia it was 66%.
As for `CC1(C)CC[C@]2(c3nnc(-c4ccncc4)o3)CC[C@H]3C(=CC[C@H]4[C@@]3(C)CC[C@H]3C(C)(C)C(=O)CC[C@]43C)[C@@H]2C1`, the growth with HCT-15 colon is 61.1%; in the experiment with HT29 colon, 50.9%; with SNB-75 CNS, 68.3%; in the experiment on SNB-19 CNS, 74%; in the experiment on U251 CNS, 62.4%; in the experiment on PC-3 prostate it was 25.1%. For the same molecule, the growth is 62.4% in the experiment with SK-MEL-5 melanoma; 54.7% in the experiment with UACC-62 melanoma; 57.4% in the experiment on LOX IMVI melanoma; 87.5% in the experiment with SK-MEL-28 melanoma; 97% in the experiment with SK-MEL-2 melanoma; 80.1% in the experiment with EKVX NSCLC. Besides, the growth in the experiment with SN12C renal is 75.2%; in the experiment on UO-31 renal, 51%; in the experiment on TK-10 renal, 97.5%; in the experiment on ACHN renal, 71.3%; with CAKI-1 renal, 58.1%; in the experiment with A498 renal it was 31.6%. Besides, the results for the growth in the experiment on CCRF-CEM leukemia and with MOLT-4 leukemia were 52.5% and 38.7%, respectively.
With `O=C(O)/C(=C\c1ccc(Cl)cc1)c1ccc(Cl)cc1`, the growth with HCT-15 colon is 86.9%; in the experiment on HT29 colon, 93.6%; in the experiment on SNB-75 CNS it was 74.2%; in the experiment on SNB-19 CNS, 103%; in the experiment on U251 CNS it was 91.9%; in the experiment with PC-3 prostate, 89.8%. Besides, the growth in the experiment with SK-MEL-5 melanoma was 96.4%; in the experiment on UACC-62 melanoma, 94.3%; in the experiment with LOX IMVI melanoma it was 95.2%; in the experiment with SK-MEL-28 melanoma it was 95.9%; with SK-MEL-2 melanoma, 90.3%; in the experiment with EKVX NSCLC, 94.3%. The growth in the experiment with SN12C renal is 90.4%; in the experiment on UO-31 renal it was 77.7%; with TK-10 renal, 106%; with ACHN renal, 95.2%; in the experiment with CAKI-1 renal, 70.8%; in the experiment on A498 renal, 94.9%. Also, the growth with CCRF-CEM leukemia is 96.5%; in the experiment on MOLT-4 leukemia, 50%.
As for `COc1ccc2c(c1)c(-c1noc(C(=O)c3cn(C)c4ccc(Br)cc34)n1)cn2C`, the growth was 113% with HCT-15 colon; 92.5% with HT29 colon; 101% with SNB-75 CNS; 102% in the experiment with SNB-19 CNS; 101% with U251 CNS; 95.3% with PC-3 prostate. In addition, the growth with SK-MEL-5 melanoma is 100%; in the experiment with UACC-62 melanoma, 93%; in the experiment on LOX IMVI melanoma it was 96.8%; in the experiment on SK-MEL-28 melanoma, 117%; in the experiment with SK-MEL-2 melanoma, 93.9%; in the experiment with EKVX NSCLC it was 114%. Moreover, the growth is 100% in the experiment with SN12C renal; 76.1% in the experiment on UO-31 renal; 103% in the experiment with TK-10 renal; 103% in the experiment with ACHN renal; 94.2% in the experiment on CAKI-1 renal; 121% in the experiment with A498 renal. The growth in the experiment on CCRF-CEM leukemia was 99.8%; in the experiment with MOLT-4 leukemia it was 82.7%.
For `COc1ccc2cc(-c3ccc(NC(C)=O)c(=O)o3)ccc2c1`, the growth is 100% in the experiment on HCT-15 colon; 87.9% in the experiment with HT29 colon; 97.4% with SNB-75 CNS; 94.1% with SNB-19 CNS; 96% in the experiment on U251 CNS; 89.1% in the experiment on PC-3 prostate. The growth in the experiment on SK-MEL-5 melanoma is 102%; in the experiment with UACC-62 melanoma, 94.8%; with LOX IMVI melanoma, 104%; in the experiment with SK-MEL-28 melanoma, 104%; with SK-MEL-2 melanoma, 98.6%; with EKVX NSCLC, 106%. Besides, the growth in the experiment on SN12C renal was 102%; in the experiment with UO-31 renal it was 77.6%; in the experiment with TK-10 renal it was 97.4%; with ACHN renal, 98.7%; in the experiment with CAKI-1 renal, 89.7%; with A498 renal, 85%. In addition, the growth in the experiment with CCRF-CEM leukemia was 93.1%; in the experiment on MOLT-4 leukemia, 90.9%.
